This is a sample that favours compounds with a hit; in the whole collection about 3.6% have one here.
Rango dissoc inh: inhibition of RanGTP-driven Rango-importin beta dissociation; O95149+P62826; Biochemical FRET Rango-importin beta, RanGTP-induced dissociation; Potency, µM (doses to about 46.1 µM); 340,000 compounds, 0.071% hits; calls by dose curve; further: nearly all actives have a fitted effect of over 45% in size
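Quantitative HTS using a FRET biosensor: 0.1 uM Rango, 0.25 uM importin beta, 0.6 uM Ran, 2 mM GTP, 0.2 uM RCC1 final, PBS with DTT, Tween-20 and BSA. Post-read taken 45 min after Ran addition.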
PI5P4K alpha inh: blocks human PI5P4K alpha kinase activity. P48426. PI5P4Kalpha enzyme, ADP-Glo luminescence, 60 min; hits give low values. max response, %. 330,000 compounds, 1.2% hits; active means max response of -50% or lower; inconclusive means between -30% and -50%; inactive means -30% or higher; further: value at the top dose of about 77 µM
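Single end-point luminescence (ADP-Glo) quantified ADP from PI5P4Kalpha turnover; ATP 5 microM final, 1 h at RT, 0.1% CHAPS and 0.28 mM EGTA in HEPES pH 7.4.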
Rango complex inh: Rango-importin beta binding inhibition; Q14974; Rango CFP/YFP FRET sensor + importin beta, 45 min; Potency, µM (doses to about 92.2 µM); 340,000 compounds, 0.031% hits; AID 540263; calls by dose curve; further: nearly all actives have a fitted effect of over 15% in size
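FRET biosensor Rango (snurportin 1 IBB between N-terminal EYFP and C-terminal Cerulean), 50 nM in PBS/1 mM DTT/0.02% Tween-20/0.1% BSA, preincubated 5 min RT with compound; 0.125 microM importin beta added, 45 min RT, CFP/YFP FRET ratio read.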
VDR inhibitor: inhibitors of human vitamin D receptor. 400,000 compounds, 0.93% hits. AID 504847. VDR-SRC2-3 peptide fluorescence polarization, 2 h. Potency, µM, actives largely listed as inhibitors
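Measured by FP: displacement of SRC2-3 coactivator peptide from VDR by library compounds, following a two-hour ambient incubation.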
PLK1 PBD block: blocks phosphopeptide binding to human PLK1 polo-box domain | Plk1 PBD binding of FITC phosphopeptide, fluorescence polarization | Potency, µM, most hits filed as inhibitors | 360,000 compounds, 2.8% hits | AID 720504; further: series mostly up to about 57 µM; nearly all actives have a fitted effect of over 65% in size
GCN5L2 inh: GCN5L2 (KAT2A) acetyltransferase inhibition. Q92830. GCN5L2 HAT assay, ThioGlo1 CoA-SH fluorescence. Potency, µM (series often up to 58.9 µM), hits mostly inhibitors. 390,000 compounds, 0.21% hits. AID 504327
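GCN5L2 (20 nM) in 50mM HEPES pH 7.5, 0.1mM EDTA, 0.01% Tween-20 preincubated 15 min with compounds at room temperature. Reaction started with H3(1-25) 75uM, acetyl-CoA 70uM, ThioGlo1 50uM; CoA-thiol fluorescence (Ex340/Em540) read at 0 and 20 min.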
Large screens that a line does not name were inactive; ! = a repeat was not active. Unless noted, the call rests on the fitted dose curve; in most records, active means well fitted curve in the direction sought with a large enough effect; inconclusive means small, poorly fitted or top-dose-only effect, or another doubt; inactive means no such curve, though single readings can be large; an effect the other way counts as inactive or inconclusive.

COc1cc2c(ccc3cc(OC)c(OC)c(O)c32)cc1O	PI5P4K alpha inh -106, PLK1 PBD block inconclusive
CC(=O)NCCNc1ncnc2ccc(-c3ccoc3)cc12	VDR inhibitor 40µM, GCN5L2 inh 25µM (no result: Rango dissoc inh, PI5P4K alpha inh, Rango complex inh, PLK1 PBD block)
CC(C)[C@H](NC(=O)c1ccccc1Cl)C(=O)Nc1nc(-c2ccccn2)cs1	none
CCCN1CNc2c(c(=O)[nH]c(=S)n2CCc2ccc(Cl)cc2)C1	none (no result: Rango dissoc inh, PI5P4K alpha inh, Rango complex inh, PLK1 PBD block, GCN5L2 inh)
N#Cc1cccc(S(=O)(=O)N2CCN(c3nc(-c4cccs4)nc4ccccc34)CC2)c1	none (no result: Rango dissoc inh, PI5P4K alpha inh, Rango complex inh, PLK1 PBD block, GCN5L2 inh)
COCCNc1ncnc2ccc(-c3ccoc3)cc12	VDR inhibitor 40µM, GCN5L2 inh inconclusive (no result: Rango dissoc inh, PI5P4K alpha inh, Rango complex inh, PLK1 PBD block)
O=C(O)c1cc(=O)n(Cc2ccccc2)c(=O)[nH]1	PI5P4K alpha inh inconclusive
Cc1ccc(S(=O)(=O)c2nnn3c2nc(NCc2ccc4c(c2)OCO4)c2sccc23)cc1C	none (no result: Rango dissoc inh, PI5P4K alpha inh, Rango complex inh, PLK1 PBD block)
COc1ccc(C2=CC3=C(Br)C(=O)C(C)(OC(=O)c4ccc(Cl)nc4)C(=O)C3=CO2)cc1 (stereo not drawn)	Rango dissoc inh inconclusive, PI5P4K alpha inh inconclusive, Rango complex inh inconclusive, PLK1 PBD block 12µM
CC1CC(CC(=O)Nc2nc(-c3ccccc3)cs2)C(=O)O1 (stereo not drawn)	none
CCOc1ccc(C(=O)c2cn(CC(=O)Nc3ccc(C)c(C)c3)c3ccc(OCC)cc3c2=O)cc1	none (no result: Rango dissoc inh, PI5P4K alpha inh, Rango complex inh, PLK1 PBD block)
CCCCCCCOc1ccc(C2(C)NC(=O)NC2=O)cc1 (stereo not drawn)	none
CCOC(=O)c1ccc(NC(=O)c2c(NCc3cc(OC)c(OC)cc3OC)sc3c2CCCC3)cc1	none (no result: Rango dissoc inh, PI5P4K alpha inh, Rango complex inh, PLK1 PBD block)
O=C(O)CCc1ccc(-c2ccccc2)o1	VDR inhibitor 20µM, PLK1 PBD block inconclusive, GCN5L2 inh inconclusive
O=C1OCc2nc3cc4c(cc3c(-c3ccc(F)cc3)c21)OCO4	VDR inhibitor inconclusive, PLK1 PBD block 23.8µM
O=C(CCSc1ccc(Cl)cc1)c1ccco1	VDR inhibitor inconclusive, PLK1 PBD block inconclusive
CCC(Sc1ccc2nnc(-c3cccnc3)n2n1)C(=O)O (stereo not drawn)	PI5P4K alpha inh -58
COc1ccc(C)cc1NC(=O)c1sc2nc(-c3ccc(F)cc3)cn2c1C	none (no result: Rango dissoc inh, PI5P4K alpha inh, Rango complex inh, PLK1 PBD block)
O=C(O)CC(NS(=O)(=O)c1ccc(Br)s1)c1ccccc1 (stereo not drawn)	none (no result: Rango dissoc inh, PI5P4K alpha inh, Rango complex inh, PLK1 PBD block)
N=C1N(c2ccccc2)C(=S)C(=Nc2ccccc2)N1c1ccccc1	VDR inhibitor 8.9µM, PLK1 PBD block 27µM (no result: GCN5L2 inh)
CC(=NNC(=S)N1CCCC1)c1ccccn1	PLK1 PBD block 23.8µM (no result: Rango dissoc inh, Rango complex inh, VDR inhibitor, GCN5L2 inh)
Cn1nc(-c2ccc(Cl)cc2)c2cc(C(=O)NC3CC3)sc21	VDR inhibitor inconclusive, PLK1 PBD block 30µM
Cc1cccc(N2CCN(C(=O)CCS(=O)(=O)c3ccc4c(c3)NC(=O)CO4)CC2)c1C	VDR inhibitor inconclusive, PLK1 PBD block 12µM
Cc1ccc(-c2csc3n[nH]c(=S)n23)cc1	PI5P4K alpha inh -95, GCN5L2 inh 25µM
COc1cccc(CNC(=O)CCS(=O)(=O)c2ccc3c(c2)CC(C)N3C(=O)C2CC2)c1 (stereo not drawn)	PLK1 PBD block 21.2µM
CCOC(=O)c1c(-c2ccc(OC)cc2)oc2ccc(OCc3ccccc3C)cc12	none (no result: Rango dissoc inh, PI5P4K alpha inh, Rango complex inh, PLK1 PBD block)
Cc1ccc2c(c1)-c1c(ssc1=S)C(C)(C)N2C(=O)c1ccco1	PLK1 PBD block 2.1µM (no result: PI5P4K alpha inh)
O=C(N[C@@H](Cc1ccccc1)C(=O)N[C@@H](Cc1ccccc1)C(=O)O)OCc1ccccc1	none
COc1cc2ncc3c(-c4ccccc4)nn(-c4ccc(C)cc4)c3c2cc1OC	none (no result: Rango dissoc inh, PI5P4K alpha inh, Rango complex inh, PLK1 PBD block)
COc1cc(=O)[nH]c(SC(C)C(=O)Nc2nc3c(s2)CCCC3)n1 (stereo not drawn)	none
CC(C)C[C@H](NC(=O)[C@H](C)NC(=O)CNC(=O)[C@H](CCCCN)NC(=O)[C@H](CCCN=C(N)N)NC(=O)[C@H](C)NC(=O)[C@H](Cc1ccccc1)NC(=O)[C@@H](N)CCCN=C(N)N)C(=O)N[C@@H](CCCN=C(N)N)C(=O)N[C@@H](CCC(N)=O)C(=O)N[C@@H](CCCCN)C(=O)N[C@@H](CC(N)=O)C(=O)N[C@H](C(N)=O)C(C)C	none (no result: Rango dissoc inh, PI5P4K alpha inh, Rango complex inh, PLK1 PBD block)
Cc1ccc2occ(-c3cc(-c4ccc(F)cc4)nc4c3COc3ccc(F)cc3-4)c(=O)c2c1	none (no result: Rango dissoc inh, PI5P4K alpha inh, Rango complex inh, PLK1 PBD block)
CCN(CC)S(=O)(=O)c1ccc(Cl)nc1	none
COc1ccc(NC(=O)/C(=C\c2cccs2)NC(=O)c2ccco2)cc1	PLK1 PBD block 21.2µM

From PubChem
